Source: PubChem BioAssay (NCATS)
Values joined by “and” are separate entries in the source; they are usually repeats but may differ in a detail not shown here. Identical values can stand only once. Records with an inconclusive call do not appear. Some structures have more than one record in an assay (separate samples or runs), and their calls can disagree. Active and inactive are the calls of the source. Unless noted, calls come from the whole dose curve; as a rule, active = well fitted curve in either direction with a large enough effect (not every such curve was filed as active); inconclusive = small, poorly fitted or top-dose-only effect, or another doubt; inactive = flat fitted curve, though single readings scatter.

Tests used:
[1] = AP1 Signaling Pathway (AID 357); conditions: ME-180 AP-1-bla reporter, EGF-induced, beta-lactamase ratio, 5 h; at 7.69 µM (top of the series) unless noted;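 note: ME-180 reporter cells stimulated with EGF at its EC50 level; % is set by controls: 0 for no effect and ±100 for the full control effect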
Method in brief: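 AP-1-bla ME-180 cells, Opti-MEM + 0.5% dialyzed FBS, plated overnight 37 °C. Cpd titration + EC50 EGF, 5 h 37 °C. CCF4 2.5 h RT; ex 405, em 460/530 ratio → %activity, AC50.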

[2] = biological target: Cytochrome P450 1A2 (Homo sapiens) (UniProt P05177); experiment: p450-cyp1a2 (AID 410; calls by dose curve; note: potency is the fitted concentration of half-maximal effect;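 for activity change, negative = inhibition: -100% = full effect of reference inhibitor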)
Cytochrome P450 1A2 (Homo sapiens), sequence (P05177 whole entry, looked up): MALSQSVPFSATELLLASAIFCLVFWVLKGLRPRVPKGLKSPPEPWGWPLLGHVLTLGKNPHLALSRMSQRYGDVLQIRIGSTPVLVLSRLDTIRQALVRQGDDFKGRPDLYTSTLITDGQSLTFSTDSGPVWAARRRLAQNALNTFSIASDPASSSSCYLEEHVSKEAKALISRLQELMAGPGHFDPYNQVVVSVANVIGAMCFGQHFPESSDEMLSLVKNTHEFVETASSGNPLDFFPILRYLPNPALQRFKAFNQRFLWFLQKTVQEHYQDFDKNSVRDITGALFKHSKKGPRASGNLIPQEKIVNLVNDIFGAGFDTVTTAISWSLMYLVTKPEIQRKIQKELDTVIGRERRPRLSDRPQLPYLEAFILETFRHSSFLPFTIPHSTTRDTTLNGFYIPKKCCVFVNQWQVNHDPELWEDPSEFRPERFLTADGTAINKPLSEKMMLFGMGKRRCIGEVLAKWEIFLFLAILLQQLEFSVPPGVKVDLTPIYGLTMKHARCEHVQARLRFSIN
Method in brief: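 O-Demethylation of luciferin 6' methyl ether by human CYP1A2 is monitored as luciferase luminescence. Substrate sits at Km (100uM); enzyme is 20nM. Values are scaled to 57 uM furafylline as maximal inhibition.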

[3] = NFAT Signaling Pathway (AID 444); conditions: Jurkat NFAT-bla M1, carbachol, beta-lactamase ratio, 5 h; at 7.69 µM (top of the series) unless noted;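 note: carbachol stimulus at about its EC50 of 1 µM final; % is set by controls: 0 for no effect and ±100 for the full control effect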
Method in brief: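 Jurkat cells with NFAT-driven β-lactamase reporter and co-expressed M1 receptor, stimulated with carbachol (final 1 uM, ~EC50), compound titration, 5 h at 37 °C. CCF4 loaded 1 h at RT; 460/530 nm ratio gave %activity and AC50.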

[4] = Stat Signaling Pathway (AID 446); conditions: ME-180 (cervical carcinoma) SIE beta-lactamase reporter, IL-6 stimulated, 5 h; at 7.69 µM (top of the series) unless noted;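 note: ME-180 cervical cancer cells given 40 pM IL-6 alongside compound; SIE-controlled beta-lactamase reporter measured as 460/530 nm FRET emission ratio; % is set by controls: 0 for no effect and ±100 for the full control effect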
Method in brief: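 Normalization used AC90 stimulation (300 pM IL-6) and AC90 inhibition (125 nM pan-JAK inhibitor at 40 pM IL-6). The underlying signal is SIE-driven beta-lactamase in ME-180 cells after 5 h IL-6 exposure with compound.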

[5] = biological target: Glucocorticoid receptor (Homo sapiens) (UniProt P04150); experiment: GR-GFP Redistribution (AID 450;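 active = compounds whose dose series gives a full or clear partial fitted curve of increased nuclear translocation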; note: potency is the fitted concentration of half-maximal effect); conditions: U2OS GR-GFP nuclear translocation, laser cytometry, 2 h
Glucocorticoid receptor (Homo sapiens), sequence (P04150 whole entry, looked up, the tested form may be a part): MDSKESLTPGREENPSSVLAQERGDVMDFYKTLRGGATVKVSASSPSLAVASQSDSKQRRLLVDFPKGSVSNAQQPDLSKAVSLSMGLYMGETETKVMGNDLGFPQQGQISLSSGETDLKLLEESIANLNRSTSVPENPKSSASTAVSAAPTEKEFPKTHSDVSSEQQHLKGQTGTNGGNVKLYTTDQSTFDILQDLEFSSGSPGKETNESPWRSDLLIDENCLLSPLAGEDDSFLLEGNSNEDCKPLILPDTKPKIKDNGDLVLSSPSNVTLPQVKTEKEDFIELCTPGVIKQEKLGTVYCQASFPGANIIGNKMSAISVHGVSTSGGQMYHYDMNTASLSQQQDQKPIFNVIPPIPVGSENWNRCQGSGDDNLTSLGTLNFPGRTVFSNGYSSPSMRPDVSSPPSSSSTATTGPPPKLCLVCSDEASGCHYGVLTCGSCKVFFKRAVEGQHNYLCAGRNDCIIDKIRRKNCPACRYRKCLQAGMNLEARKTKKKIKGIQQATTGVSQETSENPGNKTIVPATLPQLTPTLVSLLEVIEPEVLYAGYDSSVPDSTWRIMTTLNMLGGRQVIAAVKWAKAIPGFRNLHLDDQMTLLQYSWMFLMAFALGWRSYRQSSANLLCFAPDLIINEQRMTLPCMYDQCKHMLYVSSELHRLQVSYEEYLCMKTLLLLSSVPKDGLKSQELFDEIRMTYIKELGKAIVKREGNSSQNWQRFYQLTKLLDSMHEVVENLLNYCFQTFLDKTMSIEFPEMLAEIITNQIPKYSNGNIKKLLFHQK

[6] = biological target: Mitogen-activated protein kinase 10 (Mus musculus) (UniProt Q61831); experiment: JNK3 AlphaScreen Assay (AID 530);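 note: kinase came from lysate of stimulated human HepG2 cells; signal reports phosphorylation of biotinylated GST-cJun 1-79 at Ser73 with 10 µM ATP; % is set by controls: 0 for no effect and ±100 for the full control effect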
Method in brief: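 Activity was read by AlphaScreen after JNK3-containing HepG2 lysate (cytokine pre-activated) phosphorylated biotinylated GST-cJun with 10 uM ATP at room temperature. Phospho-Ser73 cJun antibody with Protein-A acceptor beads provided detection.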

[7] = biological target: 3',5'-cyclic-AMP phosphodiesterase 4B (Homo sapiens) (UniProt Q07343); experiment: qHTS Assay for Inhibitors of PDE-IV (AID 607; active = well fitted activation curve with a large enough effect in the main read-out, with a control signal flat, not every such curve was filed as active; note: % of control where 0% means no effect)
3',5'-cyclic-AMP phosphodiesterase 4B (Homo sapiens), sequence (Q07343 whole entry, looked up): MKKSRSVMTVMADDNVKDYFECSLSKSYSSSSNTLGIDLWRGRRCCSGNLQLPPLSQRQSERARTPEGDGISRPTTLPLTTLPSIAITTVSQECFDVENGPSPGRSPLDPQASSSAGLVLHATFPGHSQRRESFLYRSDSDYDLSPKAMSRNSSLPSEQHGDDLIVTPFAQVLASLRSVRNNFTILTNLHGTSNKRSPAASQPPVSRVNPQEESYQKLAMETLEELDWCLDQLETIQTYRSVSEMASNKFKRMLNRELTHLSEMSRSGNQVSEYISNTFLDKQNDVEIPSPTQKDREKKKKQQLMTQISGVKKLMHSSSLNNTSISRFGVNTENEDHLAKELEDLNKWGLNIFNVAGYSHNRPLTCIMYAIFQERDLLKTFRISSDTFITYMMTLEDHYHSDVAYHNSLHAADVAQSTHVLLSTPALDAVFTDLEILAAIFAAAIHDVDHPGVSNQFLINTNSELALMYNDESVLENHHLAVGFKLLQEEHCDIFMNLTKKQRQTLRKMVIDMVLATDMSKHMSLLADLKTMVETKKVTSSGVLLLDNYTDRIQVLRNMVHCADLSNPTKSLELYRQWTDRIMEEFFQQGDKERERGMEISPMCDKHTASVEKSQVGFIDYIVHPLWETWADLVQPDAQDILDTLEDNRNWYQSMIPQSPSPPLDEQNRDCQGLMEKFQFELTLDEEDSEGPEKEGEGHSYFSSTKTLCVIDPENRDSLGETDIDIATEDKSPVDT
Method in brief: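 HEK293 ACTOne cells with CNG channel (1000/well), endogenous PDE4; membrane potential dye, compounds up to 22.9 uM final. Fluorescence Ex 535/Em 590; RO 20-1724 (100 uM final) as reference.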

[8] = qHTS Assay for Lipid Storage Modulators (AID 1519; calls by dose curve); conditions: Drosophila S3 cells, BODIPY lipid droplet/cell ratio, laser cytometry, cells loaded with oleic acid
Method in brief: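 Cells seeded at 5,000 per well were treated with compounds over a concentration series and loaded with oleic acid (400 uM, as added). Lipid droplet fluorescence (488 nm excitation, 500-530 nm channel) was read by laser-scanning cytometry and normalized to 20 uM Triacsin C.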

[9] = biological target: Ubiquitin carboxyl-terminal hydrolase 1 (Homo sapiens) (UniProt O94782); experiment: Inhibitors of USP1/UAF1: Pilot qHTS (AID 504865; active = well fitted curve in the direction sought with a large enough effect; an effect the other way counts as inactive or inconclusive;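 note: rhodamine fluorescence freed from ubiquitin-rhodamine substrate followed over time; top concentration of the series differs between compounds; % is set by controls: 0 for no effect and ±100 for the full control effect; nearly all actives have a fitted effect of over 35% in size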)
Ubiquitin carboxyl-terminal hydrolase 1 (Homo sapiens), sequence (O94782 whole entry, looked up): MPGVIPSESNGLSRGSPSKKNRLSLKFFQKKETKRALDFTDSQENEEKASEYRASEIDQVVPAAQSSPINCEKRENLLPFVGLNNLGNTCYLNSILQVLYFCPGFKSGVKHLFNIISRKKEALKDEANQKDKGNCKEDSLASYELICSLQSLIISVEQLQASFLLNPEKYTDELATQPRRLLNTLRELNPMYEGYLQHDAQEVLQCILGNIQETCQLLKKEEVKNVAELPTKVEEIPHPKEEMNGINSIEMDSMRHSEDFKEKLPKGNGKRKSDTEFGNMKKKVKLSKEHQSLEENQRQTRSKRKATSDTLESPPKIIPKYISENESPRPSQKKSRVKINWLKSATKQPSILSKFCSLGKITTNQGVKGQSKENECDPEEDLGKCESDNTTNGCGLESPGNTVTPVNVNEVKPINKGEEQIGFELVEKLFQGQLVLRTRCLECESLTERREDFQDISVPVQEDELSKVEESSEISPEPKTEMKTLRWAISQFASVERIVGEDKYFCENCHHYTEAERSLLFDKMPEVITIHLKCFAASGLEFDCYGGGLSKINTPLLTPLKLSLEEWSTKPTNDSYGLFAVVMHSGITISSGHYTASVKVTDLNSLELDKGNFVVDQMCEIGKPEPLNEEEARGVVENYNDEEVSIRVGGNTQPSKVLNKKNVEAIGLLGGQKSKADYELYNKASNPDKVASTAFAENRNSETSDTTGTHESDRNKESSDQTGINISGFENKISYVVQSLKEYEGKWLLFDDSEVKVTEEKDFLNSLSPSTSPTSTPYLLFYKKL
Method in brief: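 1nM USP1/UAF1 + cpd, 15 min RT; start w/ Ub-Rho 150nM final; kinetic FL 480/540 nm, 6 reads q60 s. Buffer 50mM HEPES pH 7.8, 0.5mM EDTA, 1mM TCEP, 0.01% Tween-20, 0.1 mg/ml BSA.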

[10] = qHTS profiling for inhibitors of Plasmodium falciparum proliferation (AID 504749; active = well fitted curve in the direction sought with a large enough effect; an effect the other way counts as inactive or inconclusive;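 note: 0% = DMSO vehicle and full inhibition = artemisinin control; nearly all actives have a fitted effect of over 60% in size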); conditions: P. falciparum in erythrocytes, SYBR Green DNA, 72 h
Method in brief: (§1)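 Each compound contacts P. falciparum-infected red blood cells for 72 h at 37 C; lysis buffer (Tris, EDTA, saponin, Triton X, SYBR Green I) is added and fluorescence measured next morning; values normalized to controls.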

[11] = test system: AS120; experiment: as above; conditions: P. falciparum in erythrocytes, SYBR Green DNA, 72 h; series mostly up to 28.7 µM
Method in brief: as §1

[12] = test system: CP203; experiment: as above; conditions: P. falciparum in erythrocytes, SYBR Green DNA, 72 h; series mostly up to 12.8 µM
Method in brief: as §1

[13] = test system: CP291; experiment: as above; conditions: P. falciparum in erythrocytes, SYBR Green DNA, 72 h; series mostly up to 12.8 µM
Method in brief: as §1

[14] = test system: DFO2036; experiment: as above; conditions: P. falciparum in erythrocytes, SYBR Green DNA, 72 h; series mostly up to 12.8 µM
Method in brief: as §1

[15] = biological target: Glucocorticoid receptor (Homo sapiens) (UniProt P04150); experiment: GR-EFC Redistribution (AID 451; calls by dose curve; note: potency is the fitted concentration of half-maximal effect); conditions: CHO-K1 GR-EFC translocation, beta-gal luminescence, 2 h
Method in brief: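 CHO-K1 cells expressing nuclear EA and GR-ED fragments of b-gal; compounds titrated up to 46 uM final, 2 h at 37 C. GR nuclear translocation read as complemented b-gal luminescence after 1 h RT detection.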

[16] = biological target: Cytochrome P450 3A4 (Homo sapiens) (UniProt P08684); experiment: qHTS Assay for Activators of Cytochrome P450 3A4 (AID 885; active = well fitted curve in the direction sought with a large enough effect; an effect the other way counts as inactive or inconclusive; note: nearly all actives have a fitted effect of over 65% in size)
Cytochrome P450 3A4 (Homo sapiens), sequence (P08684 whole entry, looked up): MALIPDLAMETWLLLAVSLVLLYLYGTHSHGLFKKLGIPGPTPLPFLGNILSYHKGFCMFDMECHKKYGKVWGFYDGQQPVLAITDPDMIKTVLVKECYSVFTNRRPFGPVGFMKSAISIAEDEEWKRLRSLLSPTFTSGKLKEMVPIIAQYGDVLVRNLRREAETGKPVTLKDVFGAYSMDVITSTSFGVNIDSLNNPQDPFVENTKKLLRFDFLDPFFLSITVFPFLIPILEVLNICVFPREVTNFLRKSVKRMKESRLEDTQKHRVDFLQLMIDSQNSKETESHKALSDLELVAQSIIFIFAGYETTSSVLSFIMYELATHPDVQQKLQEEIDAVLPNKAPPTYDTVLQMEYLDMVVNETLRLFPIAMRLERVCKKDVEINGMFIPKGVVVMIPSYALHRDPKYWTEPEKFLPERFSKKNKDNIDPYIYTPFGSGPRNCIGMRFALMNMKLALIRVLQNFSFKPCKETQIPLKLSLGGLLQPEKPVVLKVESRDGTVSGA
Method in brief: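 Human CYP3A4 dealkylates Luciferin-PPXE to luciferin, which luciferase detection converts to light. Substrate was at its KM (25uM), buffer 200mM KPO4, reaction 60 min at RT.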

[17] = biological target: Cytochrome P450 3A4 (Homo sapiens) (UniProt P08684); experiment: qHTS Assay for Inhibitors and Substrates of Cytochrome P450 3A4 (AID 884; active = well fitted curve in the direction sought with a large enough effect; an effect the other way counts as inactive or inconclusive; note: % is set by controls: 0 for no effect and ±100 for the full control effect; nearly all actives have a fitted effect of over 50% in size)
Method in brief: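 Luminescent readout of luciferin produced by CYP3A4 (20 nM) dealkylation of Luciferin-PPXE, 25 uM (its KM). NADPH-driven reaction ran 60 min at RT after 10 min compound preincubation; data scaled to 57 uM ketoconazole as 100% inhibition.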

[18] = measured here: cell count channel max response
[19] = measured here: lipid channel max response
[20] = at 12.8 µM (top of the series), parasite line A
[21] = at 12.8 µM (top of the series), parasite line B

NS(=O)(=O)c1cc([C@@]2(O)NC(=O)c3ccccc32)ccc1Cl
-12.6%: max response [8, 18]
-14.5%: max response [8, 19]
inactive: activity change, negative = inhibition [1] -7.43% [at 17.2 µM] | Potency [2] | activity change, negative = inhibition [3] -15.2% [at 17.2 µM] | activity, negative = inhibition [4] 1.16% [at 17.2 µM] | Potency [5] > 20.6 µM | Potency [6] | Potency [7] | activity change, negative = inhibition ([8]; at 25.7 µM (top of the series)) -1.2% | Potency [9] | activity, negative = inhibition [10, 20] -2.59% | activity, negative = inhibition [10, 21] 2.66% | Potency [11] | Potency [12] | Potency [13] | Potency [14]

C[N+]1(C)CCC[C@@H](OC(=O)C(O)(c2ccccc2)c2ccccc2)C1
-16.2%: max response [8, 19]
inactive: activity change, negative = inhibition [1] 3.62% [at 17.2 µM] | Potency [2] | activity, negative = inhibition [4] 11.2% [at 17.2 µM] | Potency [5] > 20.6 µM | Potency [15] > 20.6 µM | Potency [6] | Potency [7] | activity change, negative = inhibition ([8]; at 25.7 µM (top of the series)) -3.46% | Potency [9] | activity, negative = inhibition [10, 20] 9.41% | activity, negative = inhibition [10, 21] 6.69% | Potency [11] | Potency [12] | Potency [13] | Potency [14]
-12.3%: max response [8, 18]
active: activity change, negative = inhibition [3] -62.4% [at 17.2 µM]

O=C(O)[C@H]1CCCN(CCC=C(c2ccccc2)c2ccccc2)C1
-26.7%: max response [8, 19]
inactive: activity change, negative = inhibition [1] 3.95% [at 38 µM] | activity change, negative = inhibition [3] -15.6% [at 38 µM] | activity, negative = inhibition [4] 26.3% [at 38 µM] | Potency [5] > 46 µM | Potency [15] > 46 µM | Potency [6] | Potency [7] | activity change, negative = inhibition ([8]; at 57.5 µM (top of the series)) -4.66%
inactive and 31.6 µM (active): Potency [2]
-22.7%: max response [8, 18]

COc1ccccc1OC[C@H](O)COC(N)=O
active: Potency [2] 10 µM
-1.12%: max response [8, 18]
2.55%: max response [8, 19]
inactive: activity change, negative = inhibition [1] -6.22% [at 17.2 µM] | activity change, negative = inhibition [3] -5.33% [at 17.2 µM] | activity, negative = inhibition [4] 10.4% [at 17.2 µM] | Potency [5] > 20.6 µM | Potency [15] > 20.6 µM | Potency [6] | Potency [7] | activity change, negative = inhibition ([8]; at 25.7 µM (top of the series)) 1.49% | activity, negative = inhibition [10, 20] 3.95% | activity, negative = inhibition [10, 21] 18.1% | Potency [11] | Potency [12] | Potency [13] | Potency [14]

CN(C)CCOC(c1ccccc1)c1ccccc1 (tested in a mixture with another compound)
active: activity change, negative = inhibition [3] -93.6% [at 17.2 µM]
-0.682%: max response [8, 18]
inactive: activity change, negative = inhibition [1] 27.4% [at 17.2 µM] and 19.6% [at 17.2 µM] | activity, negative = inhibition [4] 7.8% [at 17.2 µM] and 0.334% [at 17.2 µM] | Potency [6] | Potency [7] | activity change, negative = inhibition ([8]; at 25.7 µM (top of the series)) -3.15%
-4.36%: max response [8, 19]

COc1c2ccoc2nc2c(OC)c(OC[C@H](O)C(C)(C)O)ccc12
active: Potency [2] 10 µM and 25.1 µM
-11%: max response [8, 19]
-8.76%: max response [8, 18]
inactive: activity change, negative = inhibition [1] 1.86% [at 17.2 µM] | activity change, negative = inhibition [3] 15.7% [at 17.2 µM] | activity, negative = inhibition [4] -10.7% [at 17.2 µM] | Potency [5] > 20.6 µM and > 46 µM | Potency [15] > 20.6 µM and > 46 µM | Potency [6] | Potency [7] | Potency [16] | activity change, negative = inhibition ([8]; at 25.7 µM (top of the series)) -1.84% | Potency [9]

CCCN[C@@H](C)C(=O)Nc1c(C)csc1C(=O)OC
-6.57%: max response [8, 18]
inactive: activity change, negative = inhibition [1] 8.34% [at 17.2 µM] | activity change, negative = inhibition [3] -13.1% [at 17.2 µM] | activity, negative = inhibition [4] -0.411% [at 17.2 µM] | Potency [5] > 20.6 µM | Potency [15] > 20.6 µM | Potency [6] | Potency [7] | Potency [16] | activity change, negative = inhibition ([8]; at 25.7 µM (top of the series)) -2.12% | activity, negative = inhibition [10, 20] 6.61% | activity, negative = inhibition [10, 21] 16.5% | Potency [11] | Potency [12] | Potency [13] | Potency [14]
active: Potency [2] 12.6 µM
-14.2%: max response [8, 19]

CC1(C)Oc2ccc(C#N)cc2[C@H](N2CCCC2=O)[C@H]1O
5.79% and -0.997%: max response [8, 18]
active: Potency [2] 10 µM
6.51% and -0.942%: max response [8, 19]
inactive: Potency [5] > 46 µM | Potency [15] > 46 µM | Potency [6] | Potency [7] | activity change, negative = inhibition ([8]; at 57.5 µM (top of the series)) 0.0468% and 5.32% | Potency [9] | activity, negative = inhibition ([10]; at 28.7 µM (top of the series), parasite line A) 10.2% | activity, negative = inhibition ([10]; at 28.7 µM (top of the series), parasite line B) 9.46% | Potency [11] | Potency [12] | Potency [13] | Potency [14]

C[C@@](N)(Cc1ccc(O)cc1)C(=O)O
inactive: activity change, negative = inhibition [1] -8.05% [at 38 µM] and -6.78% [at 38 µM] | Potency [2] | activity change, negative = inhibition [3] -13% [at 38 µM] and 8.58% [at 38 µM] | activity, negative = inhibition [4] 3.69% [at 38 µM] | Potency [5] > 46 µM | Potency [15] > 46 µM | Potency [6] | Potency [7] | Potency [17] | activity change, negative = inhibition ([8]; at 57.5 µM (top of the series)) 1.23% | Potency [9]
15.7%: max response [8, 18]
18.3%: max response [8, 19]

CCCN1C[C@H](CSC)C[C@H]2c3cccc4[nH]cc(c34)C[C@@H]21
-9.12%: max response [8, 19]
active: Potency [2] 3.16 µM and 1.58 µM
inactive: activity change, negative = inhibition [1] -5.45% [at 17.2 µM] | activity, negative = inhibition [4] 6.37% [at 17.2 µM] | Potency [5] > 20.6 µM and > 46 µM | Potency [15] > 20.6 µM and > 46 µM | Potency [6] | Potency [16] | activity change, negative = inhibition ([8]; at 25.7 µM (top of the series)) -0.938%
-9.01%: max response [8, 18]

C=C1C2CC[C@@]3(C)C(c4ccoc4)OC(=O)C[C@@]13OC1CC(O)C(C)(C)C(CC(=O)OC)[C@@]12C (stereo not given in full)
9.22% and 0.891%: max response [8, 18]
-12.6% and -14.6%: max response [8, 19]
inactive: Potency [16] | activity change, negative = inhibition ([8]; at 57.5 µM (top of the series)) -26.4% and -20.4% | Potency [9]
